Compounds with a hit are over-represented: about 3.5% of the library has one in this group of screens.
FBW7 act – activators of human E3 ligase FBW7 | AlphaScreen FBW7–phospho-cyclin E peptide binding, activator screen | normalized activity (activation), % at 26.1 µM | 650,000 tested, 0.13% active; in the data active = normalized activity above about 1.9%;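 note: purified mutant Fbw7 with reduced substrate affinity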
GPR151 ag – activates the human receptor GPR151; Q8TDV0; PathHunter beta-arrestin GPR151 cells, luminescence; activation, % at 11.2 µM; 650,000 tested, 1% active; in the data active = activation above about 4.9%;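 note: 0% = median of compound wells and 100% = cells with positive control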
Target sequence (Q8TDV0 whole entry, looked up): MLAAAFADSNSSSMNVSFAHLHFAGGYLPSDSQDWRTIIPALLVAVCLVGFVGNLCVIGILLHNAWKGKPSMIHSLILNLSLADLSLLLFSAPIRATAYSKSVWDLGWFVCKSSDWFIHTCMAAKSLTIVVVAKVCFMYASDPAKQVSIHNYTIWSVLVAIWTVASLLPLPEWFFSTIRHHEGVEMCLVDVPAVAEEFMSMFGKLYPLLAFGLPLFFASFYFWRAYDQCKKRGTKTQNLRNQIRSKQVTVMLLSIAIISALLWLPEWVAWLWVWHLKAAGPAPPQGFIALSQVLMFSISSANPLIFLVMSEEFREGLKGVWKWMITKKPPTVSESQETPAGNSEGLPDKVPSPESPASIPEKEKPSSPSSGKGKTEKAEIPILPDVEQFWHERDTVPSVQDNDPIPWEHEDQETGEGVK
TEAD-YAP block – TEAD-YAP interaction inhibition; HEK-TIYL cells, TEAD-Gal4/YAP UAS-luciferase luminescence; inhibition, % at 9.12 µM; 640,000 tested, 1.4% active; AID 1259422; in the data active = inhibition above about 32%;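 note: 0% = median of test compound wells and 100% = reference inhibitor wells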
MITF inh – inhibitors of human MITF; inhibition, % at 2.6 µM; AlphaScreen MITF homodimerization, bead proximity signal; AID 1259374; 650,000 tested, 0.91% active; in the data active = inhibition above about 50%;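 note: 0% = vehicle wells with protein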
* marks the source's active call; other numbers are inactive results.

SMILES	FBW7 act	GPR151 ag	TEAD-YAP block	MITF inh
O=C(Nc1ccccc1C(=O)N/N=C/c1ccncc1)c1ccc([N+](=O)[O-])cc1	0	0	41*	-1
Cc1cc(C)c(CN2CCN(C3CCN(C(C)C)CC3)C(CCO)C2)cc1C (stereo not drawn)	0	-1	1	-2
CCOc1cc(/C=C2\C(=O)N(c3ccc(Cl)cc3)N=C2C)ccc1OCC(N)=O	-1	-1	3	4
CCOC(=O)c1ccc(NC(=O)CSc2nc3ccccc3c(=O)n2Cc2ccc3c(c2)OCO3)cc1	0	-1	4	-9
CC(C)COc1ccc(C(=O)NCCCCCC(=O)O)cc1	0	1	47*	-9
COCCCNc1nccn2c(-c3cccc(OC(F)(F)F)c3)cnc12	-1	1	40*	20
CC(C)N(CCNc1nc(-c2ccc(N3CCN(C)CC3)cc2)nc2c1ncn2C(C)C)C(C)C	0	0	39*	13
Cc1ccc(S(=O)(=O)Nc2nc3ccccc3nc2Nc2cccc(N(C)C)c2)cc1	0	0	35*	12
CCOC(=O)CN(C)Cc1c(C(=O)N(C)CCc2ccccc2)nc2c(C)cccn12	0	1	5	4
CC1CCN(c2nc3c(c(=O)[nH]2)CCN(Cc2cccs2)C3)CC1	0	0	1	9
NC(=O)c1ccccc1Nc1ccnc(Nc2ccc(N3CCOCC3)cc2F)c1	0	0	38*	-7
CC(C)CC(=O)c1[nH]c2ccccc2c1C(=O)O	0	1	-1	-5
COc1cc(C(=O)NCC(=O)N/N=C/c2cccc([N+](=O)[O-])c2)cc(OC)c1OC	1	0	5	-8
CCN(CC)C(=O)C1CCCN(c2nc(NCc3nc4ccccc4[nH]3)c3ncn(-c4ccccc4)c3n2)C1 (stereo not drawn)	0	0	72*	7
CCOc1cccc2c1OC(c1ccc(OC)cc1)N1N=C(c3cccc(OC)c3)CC21 (stereo not drawn)	0	-2	47*	-7
Cc1ccc(-c2nnc(N)s2)cc1	0	-2	-8	-14
NC(=O)C1CCN(C(=S)NC(=O)c2ccc(Cl)cc2)CC1	2.3*	0	-6	7
COc1ccc(C(=O)Oc2c(CN3CCOCC3)cc(Cl)c3cccnc23)cc1OC	0	-1	0	0
Nc1ccc2oc(-c3ccc(F)cc3Cl)nc2c1	0	-5	37*	-2
C/C(=C\c1ccco1)CN1CCC2(CC1)CC2C(=O)N(C)Cc1nonc1C (stereo not drawn)	0	2	-7	0
COCCCNC(=O)/C(C#N)=C/c1cn(Cc2ccccc2)c2ccccc12	1	3	44*	5
COc1cc(Nc2nc(NCCCN3CCCC3=O)c3ncn(-c4ccccc4)c3n2)cc(OC)c1OC	0	-1	49*	9
c1ccc2c(Nc3nc(Nc4ccc(N5CCOCC5)cc4)c4[nH]cnc4n3)nccc2c1	0	-1	38*	14
CCCCOC(=O)CSc1nnc(-c2ccc(N(C)C)cc2)o1	0	2	41*	-11
Cc1c(C(=O)N2CCCC(C)C2)sc2ncn(Cc3ccccc3F)c(=O)c12 (stereo not drawn)	0	-1	-1	-3
SMILES	FBW7 act	GPR151 ag	TEAD-YAP block	MITF inh
Cc1nc2c(-c3ccccc3)c(C)nn2c(C)c1CC(=O)NCc1ccc(Cl)cc1	0	0	-6	-4
Cc1c(C(=O)N2CCN(c3cccc(Cl)c3)CC2)sc2nc[nH]c(=O)c12	0	0	48*	-9
O=C(CN1CCCC1)Nc1ccccc1N1CCOCC1	0	-1	0	34
CCCn1c(=O)c2ccccc2n2c(SCC(N)=O)nnc12	0	1	6	12
O=C(O)c1c(CNC2CC2)c2ccccc2n1Cc1ccc(F)cc1Cl	0	-1	5	-8
COc1ccc(N2C(C(C)=O)=NN(c3ccccc3)C2c2ccccc2OCc2c(Cl)cccc2Cl)cc1 (stereo not drawn)	1	1	45*	3
Cc1ccc(S(=O)(=O)Nc2ccc3c(c2)N(C(=O)c2cccs2)CCC3)cc1	0	0	50*	24
Cc1cc(/C=C2/C(=N)N3C=CSC3=NC2=O)c(C)n1-c1ccccc1	0	-2	88*	5
CC(C)CCNC(=O)c1cc(Sc2ccc(Cl)cc2)nc2ccccc12	0	2	10	11
OCC1CCCN1c1nc(NCc2nc3ccccc3[nH]2)c2ncn(-c3ccsc3)c2n1 (stereo not drawn)	0	0	72*	25
COC(=O)c1ccc(NC(=O)c2cc([N+](=O)[O-])ccc2Br)cc1	0	0	33*	-9
O=C(Nc1nc(-c2ccccn2)cs1)c1ccc(Oc2ccccc2)cc1	0	-1	43*	0
Cc1[nH]nc2c1C1(C(=O)N(C)c3ccc(Br)cc31)C(C#N)=C(N)O2 (stereo not drawn)	0	0	18	10
